Compound activity as filed in PubChem.
Sampled rows, rich in hits. Any-hit rate of the full collection: about 2.4%.
D2 PAM-1: potentiates the human D2 dopamine receptor allosterically. P14416. DiscoveRx D2 beta-arrestin cells, luminescence, 90 min; 100% = 57 uM dopamine signal. potentiation, % (concentration not given with the values). hit rate 0.23% among 360,000. AID 624464; in the data active = potentiation above about 50%; inconclusive = mostly about 30% to 49%
Target sequence (P14416 whole entry, looked up): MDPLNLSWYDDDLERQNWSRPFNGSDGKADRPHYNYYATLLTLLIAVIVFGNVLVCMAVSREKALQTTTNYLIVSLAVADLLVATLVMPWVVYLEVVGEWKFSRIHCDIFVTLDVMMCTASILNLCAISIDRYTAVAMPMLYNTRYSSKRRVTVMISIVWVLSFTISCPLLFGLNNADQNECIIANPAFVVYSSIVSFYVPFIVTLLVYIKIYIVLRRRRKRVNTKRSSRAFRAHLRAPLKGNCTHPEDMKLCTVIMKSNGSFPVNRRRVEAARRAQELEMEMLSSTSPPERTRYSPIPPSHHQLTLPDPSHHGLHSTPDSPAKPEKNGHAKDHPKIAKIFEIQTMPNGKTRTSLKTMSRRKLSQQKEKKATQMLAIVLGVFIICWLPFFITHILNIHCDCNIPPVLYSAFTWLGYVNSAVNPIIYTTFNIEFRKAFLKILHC
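PathHunter D2 cells, attached overnight at 37 deg C, received compound in DMSO plus dopamine at EC20 (50 nM final) for 90 min at 37 deg C. Beta-arrestin recruitment was read as luminescence after 1 h with detection reagent at ambient temperature.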
D2 PAM-2: positive allosteric modulators of human D2 dopamine receptor; HEK293 T-REx D2, calcium flux, EC20 dopamine potentiation; P14416; potentiation, % at 10 µM; AID 485347; hit rate 0.34% among 340,000;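 active = potentiation over 3 SD above the plate norm, cut at about 30% in these data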; also: 0% is about no effect
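Cells plated with tetracycline inducer and held overnight at 30 C; calcium dye loaded 30–90 min at room temperature; baseline taken, compound added and read 180 s; EC20 dopamine then added and read 180 s.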
D2 ag-1: agonists of human D2 dopamine receptor | P14416 | HEK293 T-REx D2 cells, calcium flux agonist mode | AID 485358 | activation, % at 2 µM | hit rate 0.53% among 340,000;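 active = activation over 3 SD above normal in the single-dose calcium agonist read, cut at about 30% in these data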; also: 0% is about no effect
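HEK293 Trex D2 cells, tetracycline-induced, o/n 30 C 5% CO2; no-wash Ca dye, RT 30–90 min; 10-cycle baseline, 23 nl cpd added, kinetic Ca read 180 s; agonist hits = positive Ca response.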
D2 antagonist: antagonizes the human D2 dopamine receptor; P14416; HEK293 TREx D2 cells, calcium flux, dopamine EC80; inhibition, % at 10 µM; hit rate 2% among 340,000; AID 485344; in the data active = inhibition above about 30%; inactive = below that, where a call was filed; also: 0% is about no effect
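Inhibition of EC80 dopamine-driven calcium flux, recorded kinetically, defines activity here; cells are a tetracycline-induced HEK293 T-REx line expressing force-coupled D2.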
D2 ag-2: agonists of human D2 dopamine receptor (beta-arrestin); hit rate 0.084% among 360,000; activation, % (no concentration beside the values); P14416; DiscoveRx PathHunter D2 beta-arrestin, luminescence, 90 min; 100% = 57 uM dopamine signal; in the data active = activation above about 40%; inconclusive = between about 15% and that limit
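Agonist mode: compounds alone added to overnight-plated D2 PathHunter cells for 90 min at 37 C, with 57 uM final dopamine (EC100) defining full response. Beta-arrestin recruitment detected by chemiluminescent reagent, read after 1 h at ambient temperature.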
D3 ag: D3 receptor agonism confirmed, beta-arrestin readout; hit rate 4% among 2,300; shares compounds with D2 ag-1; DiscoveRx D3 beta-arrestin cells, luminescence, 90 min; Potency, µM (titrated, usually from 76.9 µM), inactives show at the highest dose activation, actives largely listed as activators;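 also: potency is read from the fitted curve at half-maximal effect; 100% = dopamine control response; nearly all actives have a fitted effect of over 70% in size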
D2 ag-3: counter-screen for D3 agonists: human D2 dopamine receptor agonism; shares compounds with D2 ag-1; DiscoveRx PathHunter D2 beta-arrestin, luminescence, 90 min; response scale: percent relative to full dopamine signal; Potency, µM (top dose mostly 76.9 µM), inactives show at the highest dose activation, actives largely listed as activators; hit rate 5.9% among 2,300; AID 720507; also: potency is read from the fitted curve at half-maximal effect; % of control where 0% means no effect; nearly all actives have a fitted effect of over 70% in size
An asterisk follows results filed as active; ? = inconclusive; nt = no result shown. Unless noted, calls follow the shape of the dose curve; as a rule, active = well fitted activation curve with a large enough effect; inconclusive = small, poorly fitted or top-dose-only effect; inactive = flat fitted curve, though single readings scatter.

SMILES	D2 PAM-1	D2 PAM-2	D2 ag-1	D2 antagonist	D2 ag-2	D3 ag	D2 ag-3
NC(=O)c1c(NC(=O)c2c(F)cccc2F)sc2c1CCN(Cc1ccccc1)C2	-7	-2	29	-17	-1	nt	nt
COc1ccc(OC)c(C(=O)NC(CC(N)=O)c2ccc(N3CCN(c4ccccc4)CC3)c([N+](=O)[O-])c2)c1 (stereo not given)	-13	7	-1	-4	-6	nt	nt
O=C(NCc1cccc(Cl)c1)c1ccc(NC(=O)N2CC3CCCN3c3ccccc32)cc1 (stereo not given)	nt	-5	0	nt	nt	nt	nt
O=C(CCc1nc2ccccc2c(=O)[nH]1)Nc1ccc(Cl)c(Cl)c1	15	-23	70*	54*	?	?	?
O=C(COC(=O)c1ccccc1)c1ccc(S(=O)(=O)N2CCCCC2)cc1	1	10	0	-3	-6	nt	nt
Cc1ccc2[nH]c3c(c2c1)CN(C(=O)CN1CCN(c2ccccn2)CC1)CC3	3	-9	31*	8	9	26%	18%
O=C(CCCn1c(=O)c2ccccc2n(Cc2cccc(F)c2)c1=O)NC1CCN(Cc2ccccc2)CC1	nt	-20	18	40*	nt	nt	nt
CCc1ccc(N2C(=O)CC(N3CCN(Cc4ccc5c(c4)OCO5)CC3)C2=O)cc1 (stereo not given)	-5	-9	0	-2	1	nt	nt
COc1cccc(CN2CC(C(=O)NCc3cccc(Cl)c3)CCC2=O)c1 (stereo not given)	0	-9	1	-5	4	nt	nt
NC(=O)c1c(NC(=O)CS(=O)(=O)c2ccc(Cl)cc2)sc2c1CCCCC2	nt	9	-2	nt	nt	nt	nt
CSC1=NSC2=NC(=O)/C(=C\c3cccs3)C(=N)N12	1	-5	0	4	-4	nt	nt
Cc1nc2nc(SCC(=O)NC3CCCCC3)nn2c(C)c1Cc1ccccc1Cl	nt	-9	0	nt	nt	nt	nt
CCCCCn1c(NCc2ccc(OC)cc2)nc2ccccc21	nt	0	0	nt	nt	nt	nt
Cc1ccc(Nc2nc(N)nc(CN3CCN(C(=O)c4ccco4)CC3)n2)cc1Cl	14	-26	67*	38*	?	-4%	?
COc1ccc(CN2CCN(Cc3cc4ccccc4o3)CC2CCO)cc1C (stereo not given)	-19	-17	66*	25	?	-1%	13%
CC(C)(C)NC(=O)c1cc2c(ccc3ccccc32)oc1=O	1	nt	nt	nt	12	?	9%
O=C(c1ccco1)N1CCCN(C(=O)c2ccco2)CC1	-2	4	1	13	0	nt	nt
Cc1ccc(CN(C)C(=O)COC(=O)CSc2cc(C)c3ccccc3n2)cc1	2	-4	0	-24	-5	-3%	0%
COc1cccc(-n2c(CN3CCN(c4ccccn4)CC3)nc3ccc([N+](=O)[O-])cc3c2=O)c1	-10	-17	28	7	-1	-3%	3%
Cn1c(CC(=O)Nc2ccc(Cl)c(Cl)c2)nnc1SCC(=O)Nc1nccs1	-5	8	0	-26	-1	nt	nt
CCN(CC)CC(O)Cn1c(-c2ccccc2Cl)nc2ccccc21 (stereo not given)	-19	1	45*	-10	-2	3%	-2%
COC(=O)C1CCN(CCCOc2ccc(CN3CCN(c4ccc([N+](=O)[O-])cc4)CC3)cc2)CC1	30	-15	69*	84*	45*	?	?
COc1cc(CC(=O)Nc2ccc3nc(C)sc3c2)cc(OC)c1OC	-5	1	56*	-11	-1	2%	1%
CCCn1c(N)c(C(c2ccc(C(=O)OC)cc2)N2CCN(c3ccccc3)CC2)c(=O)[nH]c1=O (stereo not given)	-5	-8	48*	16	-1	5%	11%
COc1ccc(/C=N/NC(=O)CCN2CCN(c3ccccc3)CC2)c(OC)c1OC	-10	-24	80*	84*	?	11%	?
SMILES	D2 PAM-1	D2 PAM-2	D2 ag-1	D2 antagonist	D2 ag-2	D3 ag	D2 ag-3
COc1ccc2c(c1)c1c(c(=O)n(-c3ccc(OC)c(OC)c3)c(=O)n1Cc1ccccc1F)n2C	nt	-8	0	nt	nt	nt	nt
CC1(NC(=S)Nc2ccc3ccccc3c2)CCS(=O)(=O)C1 (stereo not given)	3	-22	1	37*	2	-1%	0%
CC(=O)NC(CC(=O)OCc1ccc([N+](=O)[O-])cc1)c1ccccc1 (stereo not given)	-7	37*	-1	-4	-3	nt	nt
CCC(C)NC(=O)Cn1c(=O)n(-c2ccc(Cl)c(Cl)c2)c(=O)c2c(C)c(C(=O)N(CC)CC)sc21 (stereo not given)	nt	-2	0	nt	nt	nt	nt
O=C(O)Cc1sc(N/N=C\c2ccncc2)nc1-c1ccccc1	2	0	10	-14	?	?	2%
COc1ccc(CCNC(=O)c2c(O)nc3c(C)cccn3c2=O)cc1	nt	-1	0	nt	nt	nt	nt
Cc1cc(=O)oc2cc(OC(C)C(=O)Nc3nccs3)ccc12 (stereo not given)	-1	nt	nt	nt	-3	-3%	-5%
O=[N+]([O-])c1nn(-c2ccc3c(c2)OCCO3)n(O)c1=Nc1ccccc1	?	9	-1	-4	?	nt	nt
COc1cccc(CN2CCN(C(=O)CC(C)C)CC2)c1	12	-10	55*	-20	3	12%	8%
O=C(O)c1cccc(-n2c(/C=C/c3ccc([N+](=O)[O-])cc3)nc3ccccc3c2=O)c1	0	4	0	13	-2	9%	6%
CCOc1ccc(N2CC(NC(=O)/C=C\c3ccc4c(c3)OCO4)CC2=O)cc1 (stereo not given)	nt	-15	0	nt	nt	nt	nt
CC1=C/C(=C\C=C(C#N)C#N)N(C)c2ccccc21	-4	-12	32*	-21	-3	-26%	-8%
Cc1cc2[nH]c(=O)c(=O)[nH]c2cc1S(=O)(=O)NCc1ccc(F)cc1	nt	-2	-2	nt	nt	nt	nt
COc1ccc([C@H](C)NC[C@H](O)c2ccc(O)c(NC=O)c2)cc1	-17	-5	33*	4	-3	-1%	0%
Cc1ccc(Cn2c(C)c3cnn(CC(=O)N4CCN(c5ccc(F)cc5)CC4)c(=O)c3c2C)cc1	nt	2	1	nt	nt	nt	nt
